Measurements: PubChem BioAssay (NCI)
Compounds without any hit were thinned out: in the full panel of roughly 83,000, 20% have a hit.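 In brief: 96-well plates, 48 h treatment, single concentration, percent growth endpoint.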 Values without a mark were called inactive. The source made the active and inactive calls. The calls were made as follows: active = growth percent below 10; inactive = the rest.

What was measured:
Experiment in all cases: NCI-60 one-dose screen, 48 h (100 = growth as untreated, 0 = no growth, -100 = all killed)
Settings in all cases: 10 µM unless noted
RPMI-8226 leukemia = tested on: RPMI-8226 leukemia
OVCAR-8 ovarian = tested on: OVCAR-8 ovarian
OVCAR-4 ovarian = tested on: OVCAR-4 ovarian
SK-OV-3 ovarian = tested on: SK-OV-3 ovarian
IGROV1 ovarian = tested on: IGROV1 ovarian
OVCAR-3 ovarian = tested on: OVCAR-3 ovarian
HS 578T breast = tested on: HS 578T breast
NCI/ADR-RES ovarian = tested on: NCI/ADR-RES ovarian
OVCAR-5 ovarian = tested on: OVCAR-5 ovarian

Row | Compound | growth (RPMI-8226 leukemia) | growth (OVCAR-8 ovarian) | growth (OVCAR-4 ovarian) | growth (SK-OV-3 ovarian) | growth (IGROV1 ovarian) | growth (OVCAR-3 ovarian) | growth (HS 578T breast) | growth (NCI/ADR-RES ovarian) | growth (OVCAR-5 ovarian)
1 | Cc1ncc(C(=O)Nc2ccc(CN3CCN(C)CC3)c(C(F)(F)F)c2)cc1C#Cc1c(N)ncc2ccc(F)cc12 | -43.6% (active) | -74.8% (active) | -58.6% (active) | 41.4% | -76% (active) | -23.4% (active) | -1.46% (active) | -29.7% (active) | –
2 | CN1CCN(Cc2ccc(NC(=O)c3ccc(C#Cc4c(N)ncc5ccc(F)cc45)cc3)cc2C(F)(F)F)CC1 | -43.3% (active) | -28.4% (active) | -19.9% (active) | 64% | -50.6% (active) | -25.9% (active) | 29.9% | -12.3% (active) | –
3 | CC(C)(C)OC(=O)N1C/C(=C\c2ccccc2)C(=O)/C(=C/c2ccccc2)C1 | 31% | – | 97.9% | 95.2% | 95.5% | 103% | 102% | 98.9% | 86.5%
4 | C=C1CCC2C3(C)COC(c4ccccc4)OC3CCC2(C)C1C/C=C1/C(=O)OCC1O (centres undefined) | – | – | 66.6% | – | 59.2% | – | – | 51.5% | 117%
5 | O=C(CN1CCN(c2cccc(Cl)c2)CC1)N1CCN(c2nnc(-c3ccc(Cl)cc3)c(-c3ccc(Cl)cc3)n2)CC1 | -33.5% (active) | – | 76.8% | 105% | – | 72.6% | 61.9% | 70.6% | 96.3%
6 | O=C(Nc1ccc(-n2cc(-c3ccncc3)c(-c3ccc(Cl)c(O)c3)n2)cc1)Nc1cc(C(F)(F)F)cc(C(F)(F)F)c1 | -25.7% (active) | – | 26.5% | 15% | 23.4% | 17.3% | -31.2% (active) | 11.3% | –
7 | COc1cccc(CNC(=O)c2cccc(C3CC(=O)c4c(cc(OC)c(OC)c4OC)O3)c2)c1 (centres undefined) | 32.9% | – | 78.3% | – | 46.5% | 12.6% | 102% | 41.7% | 89.1%
8 | NC(N)=Nc1ccc(/C=C2\C=Cc3ccccc32)cc1 | – | 71.7% | 77.7% | 78.6% | 51.2% | 72.9% | 81.3% | 80.9% | 80.7%
9 | CCn1cc(C(=O)O)c(=O)c2cc(F)c(N3CCN(S(=O)(=O)c4ccc(Cl)cc4)CC3)cc21 | 13.4% | – | 37.7% | 40.8% | 9.37% (active) | 28.2% | 18.9% | 68.7% | 51.9%
10 | N#Cc1c2ncccc2c2nnc3cc(Cl)c(Cl)cc3n12 | – | 87.6% | 108% | 104% | 72.9% | 70.2% | – | 99.8% | 90.1%
11 | COc1cccc(-c2cc(-c3cc4ccccc4oc3=O)nc(N)n2)c1 | 108% | – | – | – | 70% | 95% | 80.8% | 105% | 98.2%
12 | Cc1c(O)c(N=Nc2ccc(C(=O)O)c(O)c2)c2ccccc2c1O | 106% | – | 107% | 95.5% | -25.9% (active) | 108% | 94.7% | 110% | 25.5%
13 | COC1=CC(c2ccc[nH]2)=N/C1=C\c1[nH]c(C)c(C(=O)CCCCC(=O)NC(C)(C)C)c1C | 35.4% | 28.2% | 39.6% | – | – | 18.4% | – | 30.1% | 48.3%
14 | CCC(C)(CC)c1ccc(O)c(C)c1 | 98.8% | – | 109% | – | 106% | 116% | 101% | 102% | 109%
15 | CCOP1(=O)CC(C)=C(Cl)C(P(=O)(O)O)C1 (centres undefined) | 81.9% | 91.8% | 94.5% | 110% | – | 113% | 107% | 96.1% | –
16 | CC1(c2ccc(Br)cc2)NC(=O)NC1=O (centres undefined) | 113% | – | 104% | 103% | 102% | 104% | 101% | 103% | 104%
17 | COc1cc2c(cc1OC)C(Cc1cc(OC)c(OC)cc1[N+](=O)[O-])=NCC2 | 78.1% | 98% | 91.6% | 89.8% | 98.1% | 95.4% | 87.8% | 81.8% | –
18 | O=Nc1ccc(O)c2ccccc12 | -12.1% (active) | – | -96.5% (active) | 99.9% | 2.08% (active) | -6.85% (active) | 53.2% | -0.605% (active) | 1.31% (active)
19 | COc1cc2cn3c4ccc(O)cc4[nH]c(=O)c3c2cc1OC | -2.13% (active) | 0.127% (active) | – | – | -3.23% (active) | -13.9% (active) | -11.2% (active) | 24.7% | 30%
20 | COc1ccc(C(=O)c2no[n+]([O-])c2C(=O)c2ccc(OC)cc2)cc1 | -68.1% (active) | – | -68.5% (active) | 113% | – | -100% (active) | 108% | 96.2% | 89.8%
21 | CC(C)C(=O)c1ccc(Cl)s1 | – | 102% | 90.5% | 101% | 96.2% | 106% | 100% | 104% | 105%
22 | COc1cc(-c2c3c(cn2CCN2CCCCC2)-c2oncc2CC3)cc(OC)c1OC | 108% | – | 100% | 93.7% | 104% | 113% | 99.3% | 97.3% | 85.3%
23 | COc1cc(-c2nn(-c3ccc(NC(=O)c4ccc(Cl)c(C(F)(F)F)c4)cc3)cc2-c2ccncc2)ccc1Cl | -23% (active) | – | 46.4% | 60.5% | 46.7% | 28.7% | -49.7% (active) | 30.7% | 55.7%
24 | O=C(NCCNCCO)c1cc([N+](=O)[O-])cc([N+](=O)[O-])c1O | 96.7% | 101% | 108% | 111% | 107% | 110% | 109% | 107% | –
25 | C/C=C(/C)C(=O)OC1C=C(CO)C(=O)C(OC(=O)C2(C)OC2C)C1C(C)C (centres undefined) | -37.4% (active) | – | 13.6% | – | -31.2% (active) | -46.9% (active) | 30.9% | 6.41% (active) | -40% (active)
26 | CCN(CC)CCNc1ncnc2c1cnn2-c1ccc(Cl)cc1 | 96.7% | – | 90.6% | 99.7% | – | 63.1% | 77.5% | – | 89.6%
